Source: PubChem BioAssay AID624171 (National Center for Advancing Translational Sciences (NCATS), 2012)
Screen size: about 410,000 compounds; about 1,200 (0.29%) were called active. Roughly 2% stayed inconclusive and do not appear here. Calls follow the shape of the dose curve; as a rule, active = well fitted activation curve with a large enough effect; inconclusive = small, poorly fitted or top-dose-only effect; inactive = flat fitted curve, though single readings scatter. Many of the other results were omitted from the sample, so actives are more common in it than they were.

Assay: qHTS of Nrf2 Activators; also: nearly all actives have a fitted effect of over 65% in size; as to activation: % of control where 0% means no effect
Conditions: AREc32 ARE-luciferase reporter (MCF7-derived line), luminescence, 24 h; series mostly up to 46.1 µM; activation: at the top concentration
In short: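 AREc32 cells carrying an ARE-driven firefly luciferase, 1000 cells/well in OPTI-MEM with 5% FBS, dosed after overnight attachment and incubated 24 hr at 37 deg C. Steady-Glo luminescence read after 30 min at RT.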
Potency is read from the fitted curve at half-maximal effect.

| Compound | activation | Potency |
| --- | --- | --- |
| Cc1ccc2[nH]c3c(=O)n(CC(=O)NC(C)C)ncc3c2c1 | -0.0426% (inactive) |  |
| O=C1CSC2(C(=O)N(Cc3ccccc3)c3ccccc32)N1c1cccc(F)c1 (stereo unspecified) | 1.27% (inactive) |  |
| O=C(Nc1nnc(C2CC2)s1)c1cc(Cl)sc1Cl |  | 20 µM (active) |
| O=C(/C=C/c1ccc2c(c1)OCCO2)c1ccc(O)cc1 |  | 5.01 µM (active) |
| FC(F)(F)c1cc(Nc2nc3ccccc3c3nncn23)ccc1Cl | -0.119% (inactive) |  |
| CCn1cc(C(=O)N2CCN(c3cc(Cl)ccc3C)CC2)c(=O)c2cc(S(=O)(=O)N3CCCC3)ccc21 | 0.498% (inactive) |  |
| Cc1cc(C)nc(NS(=O)(=O)c2ccc(NC(=O)c3cc(=O)c4ccc(C)c(C)c4o3)cc2)n1 | -0.437% (inactive) |  |
| CCC(CC)c1nnc(NC(=O)/C=C/c2ccco2)s1 |  | 2.51 µM (active) |
| CCOC(=O)c1c(C)[nH]c(C)c1S(=O)(=O)N1CCC(C(=O)Nc2ccc(C)c(Cl)c2)CC1 | -0.0095% (inactive) |  |
| CCOC(=O)c1ccc(CSc2nnc3cc(C)c4ccccc4n23)cc1 | 2.48% (inactive) |  |
| COc1ccc(-c2nc3c4ccccc4n(CC(=O)Nc4ccc(C(C)=O)cc4)c(=O)n3n2)cc1 | -0.364% (inactive) |  |
| C/C=C/C(=O)Nc1nnc(C(C)C)s1 | 5.58% (inactive) |  |
| O=C(CSc1n[nH]c(=O)n1-c1ccccc1)Nc1ccccc1C(F)(F)F | 0.332% (inactive) |  |
| O=C(COC(=O)/C=C/c1ccc2c(c1)OCO2)NC1CCS(=O)(=O)C1 (stereo unspecified) | 5.37% (inactive) |  |
| S=c1[nH]nc(CSCc2ccc(Cl)cc2Cl)n1-c1ccccc1 | 1.92% (inactive) |  |
| O=C(Nc1cccc2cccnc12)c1cccc2c(Br)cccc12 | -0.813% (inactive) |  |

| Compound | activation | Potency |
| --- | --- | --- |
| COc1cccc(C(=O)N(Cc2cccc(Cl)c2)Cc2ccco2)c1 | 8.54% (inactive) |  |
| COc1ccc(Cl)cc1NC(=O)CSc1nc(=O)[nH]c2c1CCCC2 | 0.708% (inactive) |  |
| CC(C)C(=O)Nc1nc2c(s1)CC(C(C)(C)C)CC2 (stereo unspecified) | 8.99% (inactive) |  |
| c1ccc(Cc2c(-c3ccco3)nc3c4ccccc4ccn23)cc1 |  | 6.31 µM (active) |
| O=S(=O)(c1ccc(Cl)cc1)c1nnn2c1nc(NC1CCCC1)c1sccc12 | -0.774% (inactive) |  |
| CCSc1ncc(Cl)c(C(=O)Nc2c(C(=O)c3ccccc3)oc3ccccc23)n1 | 1.26% (inactive) |  |
| Cc1nc(-c2ccccc2)sc1-c1nc(-c2ccccc2)ncc1S(=O)(=O)c1ccccc1 | 0.0302% (inactive) |  |
| CCCNC(=O)CCC(=O)N1Cc2ccccc2Oc2ncccc21 | -0.631% (inactive) |  |
| Cc1ccc(C)c(N2CCN(C(c3ccccc3)c3nnc(-c4ccccc4)o3)CC2)c1 (stereo unspecified) | 3.85% (inactive) |  |
| Cc1ccc(NC(=O)Cn2nnc3sc4c(c3c2=O)CCC(C)C4)cc1 (stereo unspecified) | -0.46% (inactive) |  |
| CCN1CCN(c2cc(C)c3cc(NC(=O)c4cc(Cl)ccc4OC)ccc3n2)CC1 | 0.689% (inactive) |  |
| Cc1nc(N)sc1-c1ccccc1 | 8.19% (inactive) |  |
| O=c1[nH]nc(SCCS(=O)(=O)c2ccc(F)cc2)n1-c1ccccc1C(F)(F)F |  | 11.2 µM (active) |
| CN(C)c1ccc(NC(=O)c2ccncc2)c2ccccc12 | 0.419% (inactive) |  |
| Cc1cc(C(=O)N/N=C\C(Br)=C\c2ccccc2)c(C)o1 |  | 20 µM (active) |
